Bioassay records deposited in PubChem by National Center for Advancing Translational Sciences (NCATS).
This is a sample that favours compounds with a hit; in the whole collection about 9.5% have one here.
HPGD inh: qHTS Assay for Inhibitors of HPGD (15-Hydroxyprostaglandin Dehydrogenase). purified HPGD, NADH fluorescence kinetic, PGE2 substrate. Potency, µM, hits mostly inhibitors. 150,000 tested, 4.3% active; active = well fitted inhibition curve with a large enough effect, not every such curve was filed as active; inconclusive = small, poorly fitted or top-dose-only effect, or another doubt; inactive = no such curve, though single readings can be large or run the other way
Target sequence (P15428 whole entry, looked up): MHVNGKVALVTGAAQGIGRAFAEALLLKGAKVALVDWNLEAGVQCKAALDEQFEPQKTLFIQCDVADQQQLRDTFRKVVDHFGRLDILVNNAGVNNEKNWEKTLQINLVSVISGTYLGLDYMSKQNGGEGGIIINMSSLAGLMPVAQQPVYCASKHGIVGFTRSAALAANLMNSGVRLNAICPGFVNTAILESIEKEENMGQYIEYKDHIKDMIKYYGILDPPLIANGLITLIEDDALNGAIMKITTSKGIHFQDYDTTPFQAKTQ
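20 nM HPGD preincubated 15 min at room temperature with compound in 50 mM Tris-HCl pH 8, 0.01% Tween 20. Started with 1 mM NAD+ and 30 uM prostaglandin E2; NADH fluorescence (360/450 nm) read 5 times over 30-s intervals, last minus first.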
Tau fluor counter: Counterscreen qHTS for Inhibitors of Tau Fibril Formation, Fluorescence Polarization; tau K18 P301L Alexa594 fluorescence, heparin fibrillization; Potency, µM (doses to about 57.7 µM); 280,000 tested, 0.93% active; AID 1463, 2008; also: nearly all actives have a fitted effect of over 55% in size
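Human tau K18 P301L (15 uM unlabeled, 0.24 uM Alexa 594-labeled) in 100 mM sodium acetate pH 7 with 20 uM heparin, 6 hr at 37 C. ThT 30 uM added, 1 hr ambient; Alexa 594 FP and total fluorescence read at 555/632 nm.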
Tau FP inhib: qHTS for Inhibitors of Tau Fibril Formation, Fluorescence Polarization | Microtubule-associated protein tau (Homo sapiens), P10636 | AID 1468, 2008 | K18 P301L tau heparin fibrillization, Alexa594 FP, 6 h | 280,000 tested, 0.39% active | Potency, µM (top dose mostly 57.7 µM), usual class: inhibitors; also: nearly all actives have a fitted effect of over 55% in size
Target sequence (P10636 561-689 P618L limits assumed): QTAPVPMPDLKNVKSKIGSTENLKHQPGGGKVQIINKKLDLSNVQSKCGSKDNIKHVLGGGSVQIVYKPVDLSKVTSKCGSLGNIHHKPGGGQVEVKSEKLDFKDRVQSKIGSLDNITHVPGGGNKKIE
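Read-out: fluorescence polarization of Alexa 594-labeled tau (0.24 uM), 555 nm excitation, 632 nm emission. Mixtures held 15 uM unlabeled K18 P301L, compound and 20 uM heparin, pH 7 acetate buffer, incubated 6 hr at 37 C.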
ALDH1A1 inh: qHTS Assay for Inhibitors of Aldehyde Dehydrogenase 1 (ALDH1A1) | Aldehyde dehydrogenase 1A1 (Homo sapiens), P00352 | Purified ALDH1A1, NADH fluorescence, propionaldehyde substrate | Potency, µM (highest dose often 75.3 µM), most hits filed as inhibitors | 220,000 tested, 7.3% active | AID 1030, 2008; active = well fitted inhibition curve with a large enough effect, not every such curve was filed as active; inconclusive = small, poorly fitted or top-dose-only effect, or another doubt; inactive = no such curve, though single readings can be large or run the other way
NPSR antagonist: qHTS Assay for Antagonists of the Neuropeptide S Receptor: cAMP Signal Transduction | Q6W5P4 | CHO-NPSR cells, cAMP TR-FRET, antagonist mode | Potency, µM (highest dose often 38.3 µM), usual class: inhibitors | 220,000 tested, 1% active; also: nearly all actives have a fitted effect of over 50% in size
Tau ThT inhib: qHTS for Inhibitors of Tau Fibril Formation, Thioflavin T Binding; Potency, µM (highest dose often 57.4 µM), actives largely listed as inhibitors; recombinant tau K18 P301L, heparin-induced fibrillization, ThT fluorescence; Microtubule-associated protein tau (Homo sapiens), P10636; 270,000 tested, 2.1% active; also: nearly all actives have a fitted effect of over 55% in size
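ThT emission at 510 nm, taken 1 hr after adding 30 uM dye, quantifies aggregates formed when 20 uM heparin acts on human tau K18 P301L for 6 hr at 37 C.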
Hits are given with their value; 0 = inactive; ? = inconclusive; - = no result shown; ! = not confirmed by another sample; [ ] = another dose, or the depositor's remark. Unless noted, calls follow the shape of the dose curve; as a rule, active = well fitted curve in the direction sought with a large enough effect; inconclusive = small, poorly fitted or top-dose-only effect, or another doubt; inactive = no such curve, though single readings can be large; an effect the other way counts as inactive or inconclusive.

SMILES	HPGD inh	Tau fluor counter	Tau FP inhib	ALDH1A1 inh	NPSR antagonist	Tau ThT inhib
C[C@H](NC(C)(C)C)C(=O)c1cccc(Cl)c1	0	-	-	?	-	-
Cc1ccc(/C=C2\C(=O)NC(=O)N(CC3CCCO3)C2=O)s1 (centres undefined)	-	0	0	-	0	0
Cl.Cl.Cl.Cl.Cl.Cl.N.N.N.N.NNNNN.NNNNN.O.O.[Ru].[Ru].[Ru]	0	?	?	0	-	22µM
CCC(C)n1c(O)c(C(c2ccccn2)c2c(O)n(C(C)CC)c(=S)[nH]c2=O)c(=O)[nH]c1=S (centres undefined)	32µM	0	?	7.1µM	0	?
O=C1NC(=O)N(Cc2ccccc2)C(=O)/C1=C/C=C/c1ccco1	-	0	?	-	?	10µM
CN=C=S	0	-	-	?	-	-
S=C1CN=C(c2ccccc2)c2cc(Cl)ccc2N1	0	0	0	?	13µM	0
CCn1c(O)c(N=Nc2cccc(S(=O)(=O)N3CCOCC3)c2)c(=O)n(CC)c1=S	-	0	0	-	0	?
O=C(OC1CCN(CCCl)CC1)C(c1ccccc1)c1ccccc1	0	0	0	8.9µM	0	?
COc1ccc(OCC(=O)N2CCN(Cc3ccc4c(c3)OCO4)CC2)cc1	-	0[2.34 µM]	0[2.34 µM]	0	0	0
Cc1ccc(OP(=O)(Oc2ccc(C)cc2)N2C=Cc3ccccc3[C@H]2C#N)cc1	0	-	-	0[13.5 µM]	-	-
O=C(Nc1ccccc1)c1cc([N+](=O)[O-])ccc1N1CCNCC1	-	0	0	0	0	0
CC/C(=N\Nc1ccccc1)c1c(O)n(C)c(=O)n(C)c1=O	0	0	0	?	0	0
N#CC(C#N)=NNc1ccc(-n2ccc(C(F)(F)F)n2)cc1	-	0	0	-	2.5µM	-
C(=C/c1ccccc1)/CN1CCN(CCOC(c2ccccc2)c2ccccc2)CC1	0	0	0	0	-	0
O=C1Nc2ccc(Cl)cc2C(c2ccccc2Cl)=NC1O (centres undefined)	0	0	0	0	-	0
C[C@H]1CC[C@@]2(NC1)O[C@@H]1C[C@@H]3[C@@H]4CC=C5C[C@@H](O)CC[C@]5(C)[C@@H]4CC[C@]3(C)[C@H]1[C@@H]2C	0	-	-	0[13.5 µM]	-	-
O=[N+]([O-])c1ccc2nc(N3CCNCC3)ccc2c1	0	0	0	25µM	?	0
CCN(CC)C(=O)c1c(C)[nH]c(=S)c(C#N)c1-c1ccco1	-	0	0	7.1µM	0	?
CC1(C)C(O)CC(=O)[C@]2(C)C1CC(=O)[C@]1(C)C2CC[C@@]2(C)C(c3ccoc3)OC(=O)C3O[C@@]321 (some centres undefined)	0	0	0	0	-	0
C=CCn1c(O)c(C(C)=Nc2ccc(N(CC)CC)cc2)c(=O)[nH]c1=O	0	0	0	?	0	?
C=CCn1c(O)c(C(C)=Nc2ccc(N(C)C)cc2)c(=O)[nH]c1=O	0	?	0	0	0	18µM
CCOc1ccc2nc(NC(=O)c3cccn(Cc4ccccc4C)c3=O)sc2c1	-	0	0	-	-	0
COc1cccc(CN2CCN(C(=O)COc3ccc4ccccc4c3)CC2)c1	0	0	0	25.1µM	0	0
CCCc1[nH][nH]c(=O)c1C(c1ccccc1)C(C#N)C#N (centres undefined)	?	0	0	22µM	0	0
SMILES	HPGD inh	Tau fluor counter	Tau FP inhib	ALDH1A1 inh	NPSR antagonist	Tau ThT inhib
CC1(C)N([O-])[N+](=O)C1(C)Br (centres undefined)	32µM	0	0	11µM	-	0
CCC(C)n1c(O)c(C=NC(C)c2ccccc2)c(=O)[nH]c1=S (centres undefined)	-	0	0	-	?	0
Cc1cc(C)n(-c2ccc(NN=C(C#N)C#N)cc2)n1	-	?	0	?	?	5µM
CN(C(=O)Cc1ccc(Cl)c(Cl)c1)[C@H](CN1CCCC1)c1ccccc1	0	0	0	0	-	0
C/C(O)=C1\C(=O)[C@@H]2[C@H]3c4c[nH]c5cccc(c45)C[C@H]3C(C)(C)N2C1=O	-	0	0	0	-	?
CO[C@H]1C=C2CCN(C)[C@@H]2[C@@H]2c3cc4c(cc3C(=O)O[C@H]21)OCO4	0	-	-	?	-	-
Cc1cc[c]([Sb]2[O]C([C@H](O)[C@H](O)C(=O)O)[C@@H](CO)[O]2)cc1 (some centres undefined)	0	-	-	0[13.5 µM]	-	-
COc1cc(CNC(=O)CCCC/C=C/C(C)C)ccc1O	0	?	?	2µM!	-	?
CN1CCN(Cc2ccc(N)cc2)CC1	-	0	0	0	0	0
O=C1N=C(N2CCCCC2)SC1=C1CCCCC1	20µM	0	0	8.9µM	0	?
O=C1NC(=O)c2c1c1c3ccccc3[nH]c1c1[nH]c3ccccc3c21	0	14µM[quencher]	0	0	-	?
O=C1NO[C@H]2[C@@H]1CN[C@@H]2C(=O)O	0	0	0	0	-	0
CCC(=O)c1cc(F)c(N2CCN(CC)CC2)cc1C	0	0	0	20µM	0	0
CCn1c(O)c(N=Nc2ccc(S(=O)(=O)N3CCOCC3)cc2)c(=O)n(CC)c1=S	-	0	0	-	?	8.9µM
O=C(c1csnn1)N1CCC2(CC1)CN(Cc1ccncc1)C2	0	-	-	0	-	-
COc1ccc(C(=O)c2c(C)n(CCN3CCOCC3)c3cc(I)ccc23)cc1	0	0	0	5.01µM	-	0
COc1cc(C2c3cc4c(cc3C(O)C3COC(=O)C23)OCO4)cc(OC)c1O (centres undefined)	0	0	0	0	-	0
CCOc1cc2[nH]c(=O)n(CCCC(=O)N3CCN(c4cccc(Cl)c4)CC3)c(=O)c2cc1OCC	-	0	0	-	-	?
Cc1ccc(N2C(=O)/C(=C/c3ccc(CN(CCC#N)S(C)(=O)=O)o3)C(=O)NC2=S)cc1	22µM	0	?	22µM	0	22µM
O=[N+]([O-])c1ccc(N2CCNCC2)cc1NCc1ccco1	0	0	0	28µM	0	?
Cc1ccccc1C(=O)NNC(=S)NC(=O)COc1ccccc1	25.1µM	0	?	7.08µM	0	?
O=C1NC(=O)N(CCC2=CCCCC2)C(=O)/C1=C\c1cccs1	0.316µM	0	0	1.26µM	?	?
CC(/C=C(\C)Nc1ccccc1)=Nc1ccccc1	-	0	0	25µM	0	0
Cc1c(C(=O)c2ccc3ccccc3c2)c2cccc3c2n1[C@H](CN1CCOCC1)CO3	0	0	0	0	-	0
CCC(=O)Oc1ccc2c(c1)CCC1C2CC[C@]2(C)C(OC(=O)CC)CCC12 (some centres undefined)	0	0	0	0	-	?
CCCCC/C=C\C/C=C\C/C=C\C/C=C\CCCC(=O)NCc1ccc(O)c(OC)c1	31.6µM	0	0	25.1µM	-	?
Cc1oc2ccc(OC(=O)N3CCOCC3)cc2c1C(=O)OC(C)C	0	0	0	4µM	0	0
